# D1 PAM: human D1 dopamine receptor positive modulation | P21728 | HEK293 TREx D1 cells, calcium flux, dopamine EC20 potentiation | potentiation, % at 10 µM | hit rate 0.036% among 360,000; in the data active = potentiation above about 30%; note: 0% is about no effect
# Target sequence (P21728 whole entry, looked up): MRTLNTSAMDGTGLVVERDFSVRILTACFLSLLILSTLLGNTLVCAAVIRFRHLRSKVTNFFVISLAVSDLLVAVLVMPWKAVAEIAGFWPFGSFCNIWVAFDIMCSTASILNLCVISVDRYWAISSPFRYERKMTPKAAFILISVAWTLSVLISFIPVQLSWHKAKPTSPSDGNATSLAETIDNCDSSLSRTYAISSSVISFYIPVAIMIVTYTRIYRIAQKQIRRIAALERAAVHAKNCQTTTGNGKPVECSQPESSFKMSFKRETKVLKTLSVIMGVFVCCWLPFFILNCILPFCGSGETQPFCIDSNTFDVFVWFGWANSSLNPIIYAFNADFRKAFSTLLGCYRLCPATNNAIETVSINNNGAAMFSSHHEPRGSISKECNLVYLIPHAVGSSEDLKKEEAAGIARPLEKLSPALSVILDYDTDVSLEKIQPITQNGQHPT
# D1 agonist: human D1 receptor agonism. HEK293 T-REx D1 cells, calcium flux, agonist mode. AID 504660. hit rate 1% among 360,000. activation, % at 2 µM; in the data active = activation above about 30%; note: 0% is about no effect
#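 Inducible HEK293 T-REx D1 cells, force-coupled to calcium signalling, were plated at 4000 cells/well with tetracycline and held overnight at 30 C. After no-wash calcium dye loading, compound-evoked calcium rise over 180 s flagged agonists.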
# D1 antag: antagonists of human D1 dopamine receptor. AID 504652. HEK293 TREx D1 cells, calcium flux, dopamine EC80; active compounds read low. activity change, negative = inhibition, % at 10 µM. hit rate 3.2% among 360,000; in the data active = activity change below about -30%; note: % is set by controls: 0 for no effect and ±100 for the full control effect
#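 Kinetic fluorescence of a calcium dye serves as the read-out. D1-expressing Hek293 Trex cells, induced overnight at 30 C, are exposed to compound for 180 s before an EC80 dopamine addition, then read 180 s further.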
# DRD3 antagonist: D3 dopamine receptor (human) antagonism | P35462 | D3R cells, DiscoveRx beta-arrestin luminescence, antagonist mode; active compounds read low | max response, negative = inhibition, % | hit rate 2.5% among 360,000 | AID 652054; in the data active = max response below about -50%; note: % is set by controls: 0 for no effect and ±100 for the full control effect
#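 Cells plated overnight at 1500 cells/well, then exposed to library compounds with dopamine controls for 90 minutes at 37 degrees C. DiscoveRx reagent added for 30–60 minutes at room temperature; luminescence read, quantitative HTS format.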
# DRD3 agonist: D3 dopamine receptor (human) agonism. P35462. max activation, %. D3R DiscoveRx beta-arrestin cells, luminescence, 90 min. hit rate 0.58% among 410,000; in the data active = max activation above about 30%; note: 0% is about no effect
#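 Agonist mode: compounds and dopamine controls were applied to plated cells for 90 min at 37 degrees C after an overnight attachment at 1500 cells/well. Luminescent read-out followed 30 - 60 minutes at room temperature with DiscoveRx detection reagent.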
# Numbers without * were called inactive; u = inconclusive; x = not tested or not shown. Compounds with a hit are over-represented: about 6.1% of the library has one in this group of screens.
SMILES,D1 PAM,D1 agonist,D1 antag,DRD3 antagonist,DRD3 agonist
Cc1ccc(C)c(NC(=O)C(CC(=O)O)C2CCCO2)c1 (stereo unspecified),-5,1,1,-2,-4
Cc1cccnc1NC(=O)C1CCN(S(=O)(=O)c2ccc3c(c2)CCC(=O)N3)CC1,2,0,-43*,40,0
Cc1c2cnn(-c3ccccc3)c(=O)c2c(C)n1CC(=O)NCCc1ccc(Cl)cc1,-2,-2,-6,x,2
CCOC(=O)c1c(C)c(-c2ccccc2)n(CC(=O)NC(CC)Cc2ccccc2)c1C (stereo unspecified),-7,8,-16,x,-7
CC(C)(C)c1ccc(C(=O)NCCCN2CCN(CCCNC(=O)c3ccc(C(C)(C)C)cc3)CC2)cc1,-7,24,-30*,0,-5
O=C(NCc1ccccc1F)C(=O)NCC(c1ccco1)S(=O)(=O)c1cccs1 (stereo unspecified),0,-1,x,x,6
CN(C)c1ccc(/C=N/N(CCO)C2=NS(=O)(=O)c3ccccc32)cc1,2,40*,7,u,-5
CC(C)C[C@H](NC(=O)c1nc[nH]c1C(=O)N1CCNCC1)C(=O)OC(C)(C)C,-1,-1,2,-54*,-17
O=C(c1ccc(F)cc1)N1C2CCC1CC(O)(c1ccc(F)cc1)C2 (stereo unspecified),-1,4,19,-54*,-10
CCOC(=O)N1CCC(NCCNC(=O)c2ccccc2Cl)CC1,11,3,7,u,-2
Cc1nc(-c2cccc(NC(=O)c3ccc(Cl)c(S(=O)(=O)N4CCCC4)c3)c2)cs1,x,x,x,10,-3
CCOC(=O)C1=C(C)OC(N)=C(C(=O)OCC)C1c1cccnc1 (stereo unspecified),-7,-1,-33*,-12,-22
CCn1ncc(Br)c1C(=O)Nc1ccccc1OC,-10,1,-14,4,4
CC1(C)Cc2c(C#N)c(N3CCN(C(=O)c4ccco4)CC3)nc(Cc3ccccc3)c2CO1,-1,5,6,0,30*
CC(=O)NC(NC(=S)Nc1ccc(N=Nc2ccccc2C)cc1C)C(Cl)(Cl)Cl (stereo unspecified),-2,1,15,-81*,-1
Cc1ccc(OCC(=O)O/N=C(\N)c2ccccn2)cc1C,-8,8,-44*,-10,5
Cc1n[nH]c(=S)n(NC(=O)CC(=O)Nn2c(=S)[nH]nc(C)c2=O)c1=O,-4,3,4,-86*,-26
COc1ccc(CN2C3CCCC2CC(NC(=O)/C=C/c2ccccc2)C3)cc1 (stereo unspecified),-4,77*,-51*,-111*,-21
O=S(=O)(c1ccc(F)cc1)N1CCN=C1SCc1cccnc1,-1,6,-10,15,1
CCNC(=O)C1=C(O)c2sccc2N(C)S1(=O)=O,9,-1,19,7,-5
CCc1cc2c(-c3ccccc3)cc(=O)oc2c(CN2CCOCC2)c1O,2,55*,36,18,-3
Nc1nc(Cl)cc(N2CCC(c3cc(-c4ccc(Cl)cc4)n[nH]3)CC2)n1,-4,10,-8,34,15
C=CCN1C(=O)c2ccccc2C1(O)Cc1ccccc1 (stereo unspecified),1,1,-22,-8,4
CCOC(=O)Cc1csc(NC(=S)NC(=O)CC(C)C)n1,6,0,5,-11,0
Cc1cccc(N(C)S(=O)(=O)c2cc(-c3cnc(C4CC4)o3)ccc2C)c1,1,19,-32*,x,-10
SMILES,D1 PAM,D1 agonist,D1 antag,DRD3 antagonist,DRD3 agonist
CCc1ccc(N=Nc2ccc(O)c3[nH]cnc23)cc1,1,40*,x,1,-27
Cc1ccccc1Nc1nnc(SCc2cc([N+](=O)[O-])cc3c2OCOC3)s1,-1,2,-1,13,-5
COc1cccc(CN(Cc2cccnc2)S(=O)(=O)c2ccc(-n3cnnn3)c(C)c2)c1,0,15,-32*,-24,-2
O=S1(=O)c2ccccc2N(Cc2ccc(Cl)cc2F)c2ccccc21,-3,1,6,x,-15
Cc1cccc(N2CCN(CC(O)COc3ccccc3)CC2)c1 (stereo unspecified),x,x,x,-71*,-10
O=C(NCc1ccccc1Cl)C1CCCN(C(=O)c2cnn(-c3ccc(F)cc3)c2-n2cccc2)C1 (stereo unspecified),-2,2,-4,x,4
O=C(CC1=NCCNC(c2ccccc2)C1)c1ccccc1O (stereo unspecified),-9,3,-41*,2,5
